High-throughput results as filed in PubChem.
Rows were chosen to be rich in hits. Some 4.8% of all compounds tested hit in one or more screens of this group.
Mdm2-MdmX inh: inhibitors of human Mdm2/MdmX interaction. 330,000 tested, 3% active. AID 485346. O15151+Q00987. inhibition, % at 8 µM. SaOS-2 split-luciferase Mdm2/MdmX complementation, luminescence;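 active means inhibition of at least 50% at 8 µM in the primary screen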
Target sequence (O15151 whole entry, looked up): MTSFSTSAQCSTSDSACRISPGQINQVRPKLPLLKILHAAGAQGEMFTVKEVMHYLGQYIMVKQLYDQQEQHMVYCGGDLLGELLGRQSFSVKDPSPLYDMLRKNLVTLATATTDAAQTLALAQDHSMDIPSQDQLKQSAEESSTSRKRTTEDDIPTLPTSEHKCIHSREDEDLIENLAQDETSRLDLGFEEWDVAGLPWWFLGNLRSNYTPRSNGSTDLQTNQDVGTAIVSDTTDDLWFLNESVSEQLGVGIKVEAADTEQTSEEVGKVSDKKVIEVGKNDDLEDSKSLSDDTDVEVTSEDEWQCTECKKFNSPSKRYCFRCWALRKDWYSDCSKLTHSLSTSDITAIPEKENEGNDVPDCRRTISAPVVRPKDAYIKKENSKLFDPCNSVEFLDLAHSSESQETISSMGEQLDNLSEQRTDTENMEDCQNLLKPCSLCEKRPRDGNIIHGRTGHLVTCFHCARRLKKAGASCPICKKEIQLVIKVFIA
Target sequence (Q00987 whole entry, looked up): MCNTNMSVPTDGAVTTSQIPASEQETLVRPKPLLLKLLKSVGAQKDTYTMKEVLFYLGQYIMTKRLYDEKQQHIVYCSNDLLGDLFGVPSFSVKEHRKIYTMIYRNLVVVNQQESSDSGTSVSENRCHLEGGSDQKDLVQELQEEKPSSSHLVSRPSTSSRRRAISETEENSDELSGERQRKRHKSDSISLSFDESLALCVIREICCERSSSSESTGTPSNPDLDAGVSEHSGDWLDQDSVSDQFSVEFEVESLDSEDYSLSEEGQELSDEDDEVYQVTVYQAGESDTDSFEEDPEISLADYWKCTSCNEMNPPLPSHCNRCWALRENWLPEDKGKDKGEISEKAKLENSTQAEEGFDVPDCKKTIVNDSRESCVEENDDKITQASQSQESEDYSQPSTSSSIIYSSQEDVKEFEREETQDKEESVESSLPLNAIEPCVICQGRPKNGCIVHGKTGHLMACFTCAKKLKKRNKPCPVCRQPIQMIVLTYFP
CSC inhib: cancer stem cell inhibition; 300,000 tested, 1.1% active; cancer stem cell-like cells viability, luminescence; AID 2717; inhibition, % at 7.5 µM; in the data active means inhibition above about 75%; inconclusive means no clear call, values can overlap the other calls; tested in HMLE shEcad cells
Beta cell apopt: blocks beta cell apoptosis | INS-1E cytokine-induced death, ATP luminescence, 48 h; percent of positive-control rescue, neutral wells zero | protection from apoptosis, % (no concentration beside the values) | 300,000 tested, 0.8% active;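 active means Every replicate reaches about 75%, or at least half do and their mean reaches it too, limit read from the data; inconclusive means At least half of replicates reach the limit but their mean does not; inactive means Under half of replicates reach the limit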;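 further: 0% = cytokine-treated negative control wells and 100% = positive control rescue; higher means more ATP so stronger rescue from cytokine killing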
Calb FLC: C. albicans growth modulation with fluconazole; C. albicans CaCi-2 (fluconazole-resistant clinical isolate) + fluconazole, Alamar Blue growth, 48 h; growth inhibition, % (no concentration beside the values); 300,000 tested, 0.57% active; AID 1979;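 active means growth inhibition above about 58% in most replicates, limit read from the data, passing the limit was not always enough; inconclusive means exactly half the replicates above a set limit; inactive means most replicates below a set limit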;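 further: all wells also contain fluconazole at 8 µg/ml as a sub-toxic cotreatment; 0% = median of DMSO wells and 100% = median of geldanamycin control wells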
MPTP inh: permeability transition pore inhibition; isolated mouse mitochondria, Ca2+ swelling absorbance, 30 min; inhibition, % at 10 µM; 360,000 tested, 1.4% active;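 active means inhibition of 50% or more, scaled per plate between neutral and stimulator controls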;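 further: 0% = DMSO wells given calcium and 100% = 1 mM EGTA wells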
* hit, by the source's call.

What do the screens show for `CCCCOc1cc(NCc2ccccc2)c2ncn(C(C)C)c2c1`?
Mdm2-MdmX inh: 47; Beta cell apopt: 80*; MPTP inh: 0

What do the screens show for `CN(CC(=O)Nc1cccc(F)c1)C(=O)c1cn(-c2ccccc2)nc1-c1ccc(F)cc1`?
Mdm2-MdmX inh: 28; CSC inhib: 69; Beta cell apopt: 2; MPTP inh: 0

What do the screens show for `CC(NC(=O)C1CCC(C(=O)NC(C)c2ccccc2)CC1)c1ccccc1` (stereo unspecified)?
Mdm2-MdmX inh: 6; CSC inhib: 110*; Beta cell apopt: 238*; Calb FLC: -2; MPTP inh: 0

What do the screens show for `CCn1c(=O)c(C(=O)NCc2ccccc2OC)c(O)c2ccccc21`?
Mdm2-MdmX inh: -23; CSC inhib: 76*; Beta cell apopt: -4; Calb FLC: -5; MPTP inh: 1

How did Cc1cc(N2CCCCC2)n2ncc(-c3ccc(Cl)cc3)c2n1 do in these assays?
Mdm2-MdmX inh: 49; CSC inhib: 84*; Beta cell apopt: 1; Calb FLC: 3; MPTP inh: 0

What do the screens show for `CCCCCCCCCC(=O)NNC(=O)c1c(O)c2ccccc2n(CC)c1=O`?
Mdm2-MdmX inh: 28; CSC inhib: 19; Beta cell apopt: 11; Calb FLC: 113*; MPTP inh: 12

Results for O=C(CCc1c[nH]c2ccccc12)OCc1ccc(Br)cc1 ?
Mdm2-MdmX inh: -25; CSC inhib: -11; Beta cell apopt: -2; Calb FLC: -14; MPTP inh: 0

What do the screens show for `O=C(CN1C(=O)CCC1=O)NNc1ccc2ccccc2c1`?
Mdm2-MdmX inh: 18; CSC inhib: 14; Beta cell apopt: -9; Calb FLC: 100*; MPTP inh: -1

How did CCCC(C)C(=O)Nc1nc(C)c(-c2csc(Nc3ccccc3OC)n2)s1 (stereo unspecified) do in these assays?
Mdm2-MdmX inh: 5; CSC inhib: 55; Beta cell apopt: 2; Calb FLC: 0; MPTP inh: 0

Results for CCC(CO)Oc1cc(NCc2ccc(C(C)(C)C)cc2)c2ncn(C(C)C)c2c1 (stereo unspecified) ?
Mdm2-MdmX inh: 19; Beta cell apopt: 137*; MPTP inh: 6

What do the screens show for `O=C(Nc1ccc(N2CCN(C(=O)c3ccco3)CC2)cc1)c1ccc([N+](=O)[O-])cc1Cl`?
Mdm2-MdmX inh: 23; CSC inhib: 6; Beta cell apopt: 1; Calb FLC: 1; MPTP inh: -1

What do the screens show for `COC(=O)[C@@H]1ON2OCC(C)=C3CCCC[C@@]32[C@H]1C(=O)OC`?
MPTP inh: 0

What do the screens show for `COC(=O)c1[nH]c2cc(C)ccc2c1NC(=O)CN1CCc2cc(OC)c(OC)cc2C1`?
Mdm2-MdmX inh: 28; CSC inhib: -2; Beta cell apopt: -8; Calb FLC: 100*; MPTP inh: 4

Results for COC(=O)/C=C1\OCc2c(F)cccc21 ?
MPTP inh: 1

How did O=C1c2ccccc2C(c2nnnn2-c2ccc3c(c2)OCCO3)N1CCOc1ccccc1 (stereo unspecified) do in these assays?
MPTP inh: 1

How did Cc1ccc(NNC(=O)c2c(C)noc2C)cc1Cl do in these assays?
Mdm2-MdmX inh: 14; CSC inhib: 98*; Beta cell apopt: 3; Calb FLC: -3; MPTP inh: 2

How did Cc1c(Cc2ccccc2)sc(/N=C/c2c(O)ccc3ccccc23)c1C(N)=O do in these assays?
Mdm2-MdmX inh: 34; CSC inhib: 98*; Beta cell apopt: -3; Calb FLC: 48; MPTP inh: 30

Results for COc1ccc(/C=N/NC(=O)c2cc(O)c(O)c(O)c2)cc1Cn1cc([N+](=O)[O-])cn1 ?
Calb FLC: 97*; MPTP inh: 4

How did COC(=O)Cc1ccccc1NS(=O)(=O)c1ccc(C)cc1 do in these assays?
MPTP inh: -1

What do the screens show for `Cc1ccccc1OCCn1c(C)nc2ccccc21`?
Mdm2-MdmX inh: 14; CSC inhib: 18; Beta cell apopt: 78*; Calb FLC: 3; MPTP inh: 14

How did C[C@@]12C(=O)Nc3cc(Cl)ccc3C(=O)N1[C@H]1c3ccccc3OC[C@@H]1[C@@H]2c1ccccc1 do in these assays?
Mdm2-MdmX inh: 22; CSC inhib: -21; Beta cell apopt: 8; MPTP inh: 0

Results for C#Cc1cccc(Nc2nc(NCc3ccccc3OC)nc3ccsc23)c1 ?
MPTP inh: 40

Results for COc1cc(OC)cc(C(=O)Nc2ccc(Nc3ccccc3)cc2)c1 ?
Mdm2-MdmX inh: -3; CSC inhib: 88*; Beta cell apopt: 21; Calb FLC: -5; MPTP inh: 1

What do the screens show for `Cc1c(C(=O)NCc2ccccc2C(F)(F)F)sc(=O)n1Cc1ccc(Cl)c(Cl)c1`?
MPTP inh: 1

Results for O=C(O)CCn1cc(/C=C/C(=O)c2ccc(Cl)cc2)c(-c2ccc(Br)cc2)n1 ?
CSC inhib: 106*; Beta cell apopt: -8; MPTP inh: 1

Results for C[C@H](CO)N1C[C@H](C)[C@@H](CN(C)Cc2ccccc2)Oc2c(NC(=O)C3CC3)cccc2C1=O ?
Mdm2-MdmX inh: -61; CSC inhib: 3; Beta cell apopt: -10; MPTP inh: 2

How did C/C(=N\N=C(/N)SC1CC(=O)N(c2ccc(Cl)c(Cl)c2)C1=O)c1cccs1 (stereo unspecified) do in these assays?
Mdm2-MdmX inh: 17; CSC inhib: 79*; Beta cell apopt: 0; Calb FLC: inconclusive; MPTP inh: 3

How did C/C(=N\Nc1nc(C)cc(-c2ccccc2)n1)c1ccc(C)o1 do in these assays?
Mdm2-MdmX inh: 8; CSC inhib: 0; Beta cell apopt: 20; Calb FLC: 6; MPTP inh: -1

How did CC(C)c1ccc(NC(=O)c2cc(S(=O)(=O)NCC3COc4ccccc4O3)ccc2F)cc1 (stereo unspecified) do in these assays?
Mdm2-MdmX inh: 26; CSC inhib: 123*; Beta cell apopt: 58; Calb FLC: -3; MPTP inh: 28

Results for COc1ccc(Cn2nnnc2C(C(C)C)N(Cc2ccco2)Cc2cccs2)cc1 (stereo unspecified) ?
Mdm2-MdmX inh: -36; CSC inhib: 77*; Beta cell apopt: 3; Calb FLC: -3; MPTP inh: 2

How did CCCC(C)C(=O)Nc1nc(C)c(-c2csc(Nc3ccc(Cl)cc3)n2)s1 (stereo unspecified) do in these assays?
Mdm2-MdmX inh: -1; CSC inhib: 43; Beta cell apopt: 100*; Calb FLC: 1; MPTP inh: 0

How did CC(C)c1ccccc1NC(=O)Cn1c(/C=C/c2ccccc2)nc2ccccc21 do in these assays?
Mdm2-MdmX inh: 16; CSC inhib: 30; Beta cell apopt: 68; Calb FLC: 7

What do the screens show for `O=C(N/N=C/c1cc(Br)c(Br)o1)c1ccc2c(c1)OCCO2`?
Mdm2-MdmX inh: -19; CSC inhib: 10; Beta cell apopt: -4; Calb FLC: 85*; MPTP inh: 6

Results for Cc1cc(C)c(NC(=O)CSc2nc3ccc(NC(=O)CSc4nnnn4Cc4ccccc4)cc3s2)c(C)c1 ?
Mdm2-MdmX inh: 36; CSC inhib: -2; Beta cell apopt: 2; Calb FLC: -6; MPTP inh: 3

What do the screens show for `Cc1cccc(CN2C(=O)c3ccccc3Sc3ccc(C(=O)NCCCN4CCOCC4)cc32)c1`?
Mdm2-MdmX inh: 18; CSC inhib: -1; Beta cell apopt: 0; Calb FLC: 2; MPTP inh: -1
